From the supplement of paper PMC6555819

Assays:
Assay in all cases: PBM binding z-score (relative to random genomic background probes); higher = stronger binding; sequences stand for … in GC…GCGATTGACAGCGTAGAATGAAGG
[1] = system: RARb homodimer (NR concentration 270 nM)
Outline: (§1)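 Binding buffer was PBS pH 7.4 with 2% milk, 0.02% Triton X-100, 1 mM DTT, 0.2 mg/mL BSA and 0.4 mg/ml salmon testes DNA. In it, ligand-free nuclear receptor dimers were incubated 1 h on custom Agilent 4×180K protein-binding microarrays carrying double-stranded probes. Antibodies against each partner (one per run) detected binding, and z-scores were calculated against random background probes after regression normalization of scanned fluorescence.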

[2] = system: RARg:RXRa (NR concentration 270 nM, RXRa partner concentration 90 nM)
Outline: as §1

[3] = system: RARg homodimer (NR concentration 270 nM)
Outline: as §1

[4] = system: RXRa DBDmut IVT, anti-RXR (DBD mutation: RXRa K156A/R161A, NR concentration 90 nM)
Outline: as §1

[5] = system: RXRa homodimer (NR concentration 180 nM)
Outline: as §1

[6] = system: THRa:RXRa (NR concentration 90 nM, RXRa partner concentration 90 nM)
Outline: as §1

[7] = system: THRa homodimer (NR concentration 90 nM)
Outline: as §1

[8] = system: VDR homodimer (NR concentration 270 nM)
Outline: as §1

CTTACTGGGCCACGAAAGGTCATTGATTCAGTGA
PBM binding z-score [1]: 4.85 | PBM binding z-score [2]: 5.14 | PBM binding z-score [3]: 4.77 | PBM binding z-score [4]: 1.19 | PBM binding z-score [5]: 5.84 | PBM binding z-score [6]: 4.12 | PBM binding z-score [7]: 1.15 | PBM binding z-score [8]: 1.78

TCTCGGAGGACAGGAAGGTCAGAGCTTTCCAGAG
PBM binding z-score [1]: 3.54 | PBM binding z-score [2]: 2.42 | PBM binding z-score [3]: 2.34 | PBM binding z-score [4]: 0.51 | PBM binding z-score [5]: 1.69 | PBM binding z-score [6]: 2.1 | PBM binding z-score [7]: 0.256 | PBM binding z-score [8]: 0.37

ATCGAAAGGTCGAAGGTGAGTATCCCCACCCGAA
PBM binding z-score [1]: 2.43 | PBM binding z-score [2]: 3.95 | PBM binding z-score [3]: 3.71 | PBM binding z-score [4]: 0.658 | PBM binding z-score [5]: 4.73 | PBM binding z-score [6]: 2.36 | PBM binding z-score [7]: 0.377 | PBM binding z-score [8]: 0.132

ACTAGCAGGCCAAGTTTGGGTCAGTCAAACAAAG
PBM binding z-score [1]: 1.85 | PBM binding z-score [2]: 1.65 | PBM binding z-score [3]: 0.925 | PBM binding z-score [4]: -0.416 | PBM binding z-score [5]: 0.0586 | PBM binding z-score [6]: 1.62 | PBM binding z-score [7]: 0.427 | PBM binding z-score [8]: -0.265

AGATGTAGGTTACATCCGGGTCATTCAGGCTATG
PBM binding z-score [1]: 2.87 | PBM binding z-score [2]: 3.6 | PBM binding z-score [3]: 2.14 | PBM binding z-score [4]: 0.74 | PBM binding z-score [5]: 3.33 | PBM binding z-score [6]: 3.72 | PBM binding z-score [7]: 2.08 | PBM binding z-score [8]: 2.53

CCTACTGGGCCATTAGGTCATTGATATCAACGTT
PBM binding z-score [1]: 2.8 | PBM binding z-score [2]: 2.38 | PBM binding z-score [3]: 2.12 | PBM binding z-score [4]: 0.292 | PBM binding z-score [5]: 1.04 | PBM binding z-score [6]: 2.63 | PBM binding z-score [7]: 2.27 | PBM binding z-score [8]: 1.01

TCCGCTAGGTCAGTTGGTCAGCTAACGAGCTGCC
PBM binding z-score [1]: 2.85 | PBM binding z-score [2]: 2.77 | PBM binding z-score [3]: 3.75 | PBM binding z-score [4]: 0.733 | PBM binding z-score [5]: 1.01 | PBM binding z-score [6]: 1.27 | PBM binding z-score [7]: 0.178 | PBM binding z-score [8]: -0.514
